# From PubChem BioAssay (EPA / NIEHS)
# Values joined by “and” are separate entries in the source; they are usually repeats but may differ in a detail not shown here. Identical values can stand only once. Records with an inconclusive call do not appear. More than one record can exist for a structure, and the calls need not agree. Active and inactive are the calls of the source. Rule for the calls, unless noted: active = hit-call score of the fitted dose curve at least 0.9, where 1 is the maximum; inactive = score below 0.9.
# How the values were obtained:
# [1] = CCTE_Shafer_MEA_dev_bursting_electrodes_number: CCTE's Neural Network Formation Assay for Number of Bursting Electrodes, Shafer Lab (AID 2284043; active = hit-call score of the fitted dose curve at least 0.9, where 1 is the maximum;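 for AC50: potency is for loss of bursting electrodes relative to DMSO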)
# In short: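 Primary rat cortical neurons were cultured on PEI-coated 48-well MEA plates (16 electrodes/well) and exposed from plating through day 12, with compound renewed at feeds on DIV 5 and 9. Electrodes bursting ≥1 per 2 min were counted on DIV 5, 7, 9, 12; trapezoidal AUC taken.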
# [2] = CCTE_Shafer_MEA_dev_per_burst_interspike_interval: CCTE's Neural Network Formation Assay for Burst Interspike Interval, Shafer Lab (AID 2284044);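 note: mean spike spacing inside bursts as AUC over recordings on days 5 7 9 12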;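 for AC50: potency for a decrease of within-burst interspike interval below DMSO level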
# In short: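 Primary rat cortical neurons on 48-well MEA plates, exposed from day 0 through day 12, treatment renewed at DIV 5 and 9. Within-burst interspike interval recorded days 5, 7, 9, 12, well-averaged, summarised as AUC; negative fit versus DMSO.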
# [3] = CCTE_Shafer_MEA_dev_burst_duration_mean: CCTE's Neural Network Formation Assay for Mean Burst Duration, Shafer Lab (AID 2284045);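 for AC50: curve fitted for loss meaning shorter burst duration than DMSO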
# In short: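 Primary rat cortical neurons on PEI-coated 16-electrode MEA wells, exposed from plating through day 12 with compound renewed at DIV 5 and 9; spontaneous activity recorded days 5, 7, 9, 12. Well-mean burst duration collapsed as trapezoidal AUC, fitted for loss versus DMSO.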
# [4] = CCTE_Shafer_MEA_dev_interburst_interval_mean: CCTE's Neural Network Formation Assay for Mean Interburst Interval, Shafer Lab (AID 2284046);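 note: well-mean interburst interval of bursting electrodes as AUC over four recording days; curve fitted for decrease in interburst interval relative to DMSO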
# In short: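 Recordings on days 5, 7, 9 and 12 give well-mean interburst interval across actively bursting electrodes, summarized as area under the curve. Cultures: rat cortical neurons, continuous exposure from day 0, compound renewed at feeds; decrease analyzed versus DMSO.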
# [5] = CCTE_Shafer_MEA_dev_inter_network_spike_interval_mean: CCTE's Neural Network Formation Assay for Mean Inter-network Spike Interval, Shafer Lab (AID 2284047);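 for AC50: potency for a decrease in mean inter-network spike interval below DMSO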
# In short: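 Primary rat cortical neurons on 16-electrode MEA wells, exposed from plating day 0 through DIV 12, compound renewed at DIV 5 and 9 media changes. Mean interval between network-spike peaks recorded DIV 5, 7, 9, 12; collapsed as trapezoidal AUC, fitted downward versus DMSO.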
# [6] = CCTE_Shafer_MEA_dev_network_spike_number: CCTE's Neural Network Formation Assay for Number of Network Spikes, Shafer Lab (AID 2284048);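 note: synchronized bursts across electrodes counted on days 5 7 9 12 and integrated as AUC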;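 for AC50: fit as a loss of signal meaning fewer network spikes than DMSO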
# In short: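 Primary rat cortical neurons were seeded at 1.5 x 10^5 cells/well on PEI-coated 16-electrode MEA wells with laminin, exposed from plating day 0, compound renewed at DIV 5 and 9. Network spikes were recorded on days 5, 7, 9, 12 and summarized as trapezoidal AUC versus DMSO.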
# [7] = CCTE_Shafer_MEA_dev_network_spike_peak: CCTE's Neural Network Formation Assay for Mean Number of Electrodes in Network Spike, Shafer Lab (AID 2284049);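 for AC50: fitted for loss of signal meaning fewer electrodes in network spikes than DMSO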
# In short: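 Continuous 12-day exposure of rat cortical cultures, starting at plating, on MEA plates. Endpoint: electrodes participating in network-spike peaks, AUC across DIV 5–12, DMSO as negative control.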
# [8] = CCTE_Shafer_MEA_dev_spike_duration_mean: CCTE's Neural Network Formation Assay for Mean Spike Duration, Shafer Lab (AID 2284051);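 note: mean network spike duration pooled as area under curve over DIV 5 to 12 recordings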;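 for AC50: potency for a decrease in mean network spike duration versus DMSO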
# In short: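 Primary rat cortical neurons on 16-electrode MEA wells (PEI-coated, laminin in plating drop), exposed from plating through DIV 12 with compound renewed at DIV 5 and 9. Mean network-spike duration recorded DIV 5, 7, 9, 12; trapezoidal AUC across days, DMSO baseline.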
# [9] = CCTE_Shafer_MEA_dev_network_spike_duration_std: CCTE's Neural Network Formation Assay for Standard Deviation of Network Spike Duration, Shafer Lab (AID 2284052);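 note: area under curve of spike duration SD across recording days 5 to 12; hits are decreases in network spike duration SD versus DMSO vehicle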
# In short: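 Primary rat cortical neurons on PEI-coated 16-electrode MEA wells, exposed from plating day 0 through day 12 with compound renewed at DIV 5 and 9. Network spike duration SD recorded on days 5, 7, 9, 12, collapsed as trapezoidal AUC; loss-of-signal fit versus DMSO.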
# [10] = CCTE_Shafer_MEA_dev_per_network_spike_spike_number_mean: CCTE's Neural Network Formation Assay for Mean Number of Spikes in a Network Spike, Shafer Lab (AID 2284053);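 for AC50: fitted as decrease in spikes per network spike relative to DMSO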
# In short: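 Primary rat cortical neurons on 48-well, 16-electrode MEA plates were exposed from plating to DIV 12, with dosing renewed on DIV 5 and 9. Spikes per network spike (0.05 s peak window) were recorded on DIV 5, 7, 9 and 12 and collapsed as trapezoidal AUC versus DMSO.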
# [11] = CCTE_Shafer_MEA_dev_per_network_spike_spike_percent: CCTE's Neural Network Formation Assay for Percent of Spikes in a Network Spike, Shafer Lab (AID 2284054)
# In short: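 Primary rat cortical neurons on 16-electrode MEA wells (PEI-coated, laminin at plating), exposed from day 0 with renewal at DIV 5 and 9; spikes within 0.05 s of network-spike peaks over total spikes, AUC across days 5, 7, 9, 12.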
# [12] = UKN5_HCS_SBAD2_cell_viability: Viability Assessment in the University of Konstanz (UKN) Leist Lab Neurite Outgrowth Assay in human iPSC-derived immature Dorsal Root Ganglia Neurons (UKN5) (AID 2284056)
# In short: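 iPSC-derived immature peripheral neurons (SBAD2) seeded on Matrigel with CHIR99021, SU5402 and DAPT, dosed 1 h later for 24 h. Viability from Hoechst H-33342 and calcein-AM live staining, high-content imaging; bidirectional fit versus DMSO.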
# [13] = CCTE_Shafer_MEA_dev_LDH: CCTE's Lactate Dehydrogenase Assay for Cytotoxicity in the Neural Network Formation Assay, Shafer Lab (AID 2284068; active = hit-call score of the fitted dose curve at least 0.9, where 1 is the maximum;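 note: exposure for twelve days from plating with re-dosing on DIV 5 and 9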)
# In short: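 Primary rat cortical neurons were plated on PEI/laminin MEA plates and exposed from day 0 for twelve days, with compound renewed at DIV 5 and 9. Cytotoxicity was determined by spectrophotometric LDH assay relative to DMSO.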
# [14] = CCTE_Shafer_MEA_acute_AB: CCTE's Alamar Blue Assay for Cytotoxicity in the Neural Acute Assay, Shafer Lab (AID 2284069; active = hit-call score of the fitted dose curve at least 0.9, where 1 is the maximum;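 note: active compounds lower the viability signal compared with DMSO wells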)
# In short: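 Primary rat cortical neurons on MEA plates, exposed acutely after baseline recording on day 13 or 15 post-plating. Viability by CellTiter Blue resazurin reduction (1:6 reagent dilution), fluorescence 544/590 nm; loss of signal versus DMSO.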
# [15] = UKN5_HCS_SBAD2_neurite_outgrowth: University of Konstanz (UKN) Leist Lab Neurite Outgrowth Assay in human iPSC-derived immature Dorsal Root Ganglia Neurons (UKN5) (AID 2284070); conditions: actives raise or lower the signal
# In short: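 SBAD2 iPSC-derived immature peripheral neurons on Matrigel, 100.000 cells/cm2, medium with CHIR99021 (1.5 uM), SU5402 (5 uM), DAPT (5 uM); compound added 1 h post-seeding for 24 h. Calcein-AM neurite area by high-content imaging; Hoechst H-33342 viability; bidirectional fit vs DMSO.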
# [16] = CCTE_Shafer_MEA_dev_AB: CCTE's Alamar Blue Assay for Cytotoxicity in the Neural Network Formation Assay, Shafer Lab (AID 2284083; active = hit-call score of the fitted dose curve at least 0.9, where 1 is the maximum;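 note: twelve days of exposure from plating with re-dosing on DIV 5 and 9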)
# In short: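 Primary rat cortical neurons on PEI-coated 48-well MEA plates, 1.5 x 10^5 cells/well in laminin drop; compound exposure from day 0 of plating for twelve days, renewed at medium changes on DIV 5 and 9. Viability read as resazurin reduction by fluorescence, relative to DMSO.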
# [17] = CCTE_Shafer_MEA_acute_LDH: CCTE's Lactate Dehydrogenase Assay for Cytotoxicity in the Neural Acute Assay, Shafer Lab (AID 2284086; active = hit-call score of the fitted dose curve at least 0.9, where 1 is the maximum;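 note: active means LDH release rises above DMSO vehicle level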)
# In short: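 Medium from rat cortical neuron MEA cultures sampled right after the 40 min compound-exposure recording; released LDH measured by absorbance at 490 nm. Analyzed as signal gain relative to DMSO.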
# [18] = CCTE_Shafer_MEA_dev_mutual_information_norm: CCTE's Neural Network Formation Assay for Mutual Information Normalization, Shafer Lab (AID 2284091);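 for AC50: mutual information between electrodes summarised as area under curve across four recording days; potency is for a decrease in mutual information relative to DMSO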
# In short: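 Rat cortical cultures, 48-well MEA, continuous exposure DIV 0–12 with full media/compound change DIV 5 and 9. Readout: inter-electrode mutual information, AxIS adaptive spike detection; AUC across DIV 5/7/9/12 recordings; DMSO baseline, negative fitting direction.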
# DIO2 (gene 1734) = test: CCTE_GLTED_hDIO2: CCTE's human Deiodinase 2 (DIO2) Inhibition Assay, Great Lakes Toxicology and Ecology Division (GLTED) Lab (AID 2284050; active = hit-call score of the fitted dose curve at least 0.9, where 1 is the maximum)
# In short: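 Cell-free human DIO2 incubated 3 h with chemical; liberated iodide quantified by Sandell-Kolthoff absorbance. Triplicate plates; loss of signal fitted vs DMSO.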
# DIO3 (gene 1735) = test: CCTE_GLTED_hDIO3: CCTE's human Deiodinase 3 (DIO3) Inhibition Assay, Great Lakes Toxicology and Ecology Division (GLTED) Lab (AID 2284055; active = hit-call score of the fitted dose curve at least 0.9, where 1 is the maximum;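 for AC50: potency is for inhibition seen as loss of released iodide signal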)
# In short: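 Human DIO3 from an adenovirus expression system is incubated 3 h with test chemical. Released iodide is quantified by Sandell-Kolthoff absorbance, in triplicate plates. Loss of signal is fitted relative to DMSO.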
smiles,measurement,setting,value
Oc1c(Cl)cc(Cl)c(Cl)c1Cc1c(O)c(Cl)cc(Cl)c1Cl,AC50,[1],919 nM (active) and 769 nM (active)
same,AC50,[2],2.04 µM (active) and 2.61 µM (active)
same,AC50,[3],1.19 µM (active) and 2.59 µM (active)
same,AC50,[4],2.62 µM (active) and 2.86 µM (active)
same,AC50,[5],0.0601 µM (active)
same,outcome,[5],inactive
same,AC50,[6],830 nM (active) and 526 nM (active)
same,AC50,[7],1.19 µM (active) and 1.83 µM (active)
same,AC50,[8],1.66 µM (active) and 1.35 µM (active)
same,AC50,[9],972 nM (active) and 727 nM (active)
same,AC50,[10],809 nM (active) and 929 nM (active)
same,AC50,[11],1.03 µM (active) and 842 nM (active)
same,AC50,[12],73.5 µM (active)
same,AC50,[13],1.26 µM (active) and 1.25 µM (active)
same,outcome,[14],inactive
same,AC50,[15],78 µM (active)
same,AC50,[16],8.76 µM (active) and 3.54 µM (active)
same,outcome,[17],inactive
same,AC50,[18],578 nM (active) and 302 nM (active)
CCCCCCCCC=CCCCCCCCC1=NCCN1CCO,AC50,DIO2 (gene 1734),60.9 µM (active)
same,AC50,DIO3 (gene 1735),3.92 µM (active)
CCCCCCCCCCCCCCN(CCO)CCO,AC50,DIO2 (gene 1734),39.9 µM (active)
same,AC50,DIO3 (gene 1735),7.58 µM (active)
CCCCCC(C=O)=Cc1ccccc1,AC50,DIO2 (gene 1734),62.6 µM (active)
same,AC50,DIO3 (gene 1735),16.4 µM (active)
Cc1cc(S(=O)(=O)O)ccc1N=Nc1c(O)ccc2ccccc12,outcome,DIO2 (gene 1734),inactive
same,outcome,DIO3 (gene 1735),inactive
CS(=O)(=O)OCCCCOS(C)(=O)=O,outcome,[1],inactive
same,outcome,[2],inactive
same,outcome,[3],inactive
same,outcome,[4],inactive
same,outcome,[5],inactive
same,outcome,[6],inactive
same,outcome,[7],inactive
same,outcome,[8],inactive
same,outcome,[9],inactive
same,outcome,[10],inactive
same,outcome,[11],inactive
same,outcome,[16],inactive
same,outcome,[18],inactive
CC(C)CCCCCCCCCCCCCCC(=O)O,AC50,DIO2 (gene 1734),100 µM (active)
same,AC50,DIO3 (gene 1735),19.4 µM (active)
COCCc1ccc(OCC(O)CNC(C)C)cc1 (stereo not given),outcome,[1],inactive
same,outcome,[2],inactive
same,outcome,[3],inactive
same,outcome,[4],inactive
same,outcome,[5],inactive
same,outcome,[6],inactive
same,outcome,[7],inactive
same,outcome,[8],inactive
same,outcome,[9],inactive
same,outcome,[10],inactive
same,outcome,[11],inactive
same,outcome,[13],inactive
same,outcome,[16],inactive
same,outcome,[17],inactive
same,outcome,[18],inactive
CCCCCCCCCCCCN1CCCCCC1=O,AC50,DIO2 (gene 1734),116 µM (active)
same,AC50,DIO3 (gene 1735),89.2 µM (active)
CCCCCCCCCCCCCC(=O)OCC(O)CO (stereo not given),AC50,DIO2 (gene 1734),100 µM (active)
same,AC50,DIO3 (gene 1735),47.9 µM (active)
COc1ccc(N=Nc2cc(C)c(N=Nc3ccc(S(=O)(=O)O)cc3)cc2OC)cc1,AC50,DIO2 (gene 1734),100 µM (active)
same,AC50,DIO3 (gene 1735),100 µM (active)
CN(C)C(=S)SC(=S)N(C)C,outcome,[17],inactive
CC1(C)CCC[C@]2(C)[C@H]3CCO[C@]3(C)CC[C@@H]12,outcome,[17],inactive
